# Measured values published in PubChem BioAssay (NCATS).
# Results filed as inconclusive are left out. A call without a number means that no potency is given here. Calls of active or inactive are those of the source. Calls come from the whole dose curve; as a rule, active = well fitted inhibition curve with a large enough effect; inconclusive = small, poorly fitted or top-dose-only effect; inactive = no such curve, though single readings can be large or run the other way.
# Target: Cytochrome P450 3A7 (Homo sapiens) (UniProt P24462)
# Sequence (P24462 whole entry, looked up): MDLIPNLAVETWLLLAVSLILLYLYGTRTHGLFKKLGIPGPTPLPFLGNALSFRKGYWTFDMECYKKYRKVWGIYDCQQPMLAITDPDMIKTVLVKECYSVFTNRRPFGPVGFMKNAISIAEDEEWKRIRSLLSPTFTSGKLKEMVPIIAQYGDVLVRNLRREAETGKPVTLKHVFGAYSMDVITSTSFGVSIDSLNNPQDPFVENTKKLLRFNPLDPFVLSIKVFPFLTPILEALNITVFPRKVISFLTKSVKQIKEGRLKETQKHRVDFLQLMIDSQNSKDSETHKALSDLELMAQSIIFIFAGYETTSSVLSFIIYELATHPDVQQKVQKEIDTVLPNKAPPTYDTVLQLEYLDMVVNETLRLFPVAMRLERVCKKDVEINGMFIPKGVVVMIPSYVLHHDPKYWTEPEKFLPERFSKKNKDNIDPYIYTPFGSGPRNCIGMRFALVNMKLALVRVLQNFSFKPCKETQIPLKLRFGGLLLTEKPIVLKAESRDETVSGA
# Assay: Cytochrome P450 family 3 subfamily A member 7 (CYP3A7) small molecule antagonists: luciferase biochemical qHTS assay (AID 1963596); note: nearly all actives have a fitted effect of over 40% in size
# Conditions: P450-Glo CYP3A7 enzyme luminescence, 1 h; series mostly up to 57.4 µM
# Summary of the method: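 Enzyme-substrate mix + cpd (DMSO), 10 min RT; + NADPH regen system, 1 h RT; + luciferin detection reagent, 20 min RT; luminescence read. Proluciferin substrate, P450-Glo format, 1536-well qHTS.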
row,SMILES,Potency
1,COc1ccccc1-c1ccc(-c2cn(C(=O)N3CCCCC3Cc3ccccc3)nn2)cc1 (stereo not given),inactive
2,Nc1nccs1,inactive
3,NC(=O)c1ncn(C2OC(CO)C(O)C2O)n1 (stereo not given),inactive
4,CC(C)(F)C[C@@H](N[C@@H](c1ccc(-c2ccc(S(C)(=O)=O)cc2)cc1)C(F)(F)F)C(=O)NC1(C#N)CC1,inactive
5,Cc1cccc(NC(=O)Cn2c(=O)n(Cc3ccc(C(=O)NCc4ccc5c(c4)OCO5)cc3)c(=O)c3ccccc32)c1,inactive
6,O=C(O)c1cc(C(F)(F)F)ccc1N1CC[C@H](OCc2ccccn2)C1,inactive
7,CCOc1ccc(-c2nn3ncccc3c2-c2ccc(S(C)(=O)=O)cc2)cc1,inactive
8,Nc1ncnc2c1ncn2[C@H]1O[C@@H](C(=O)N2CCN(CC(=O)Nc3cccc4c3CNC4=O)CC2)[C@H](O)[C@@H]1O,inactive
9,CCCN(CCc1cccs1)[C@H]1CCc2c(O)cccc2C1,inactive
10,CN1CCN(c2cc3c(cc2F)c(=O)c(C(=O)O)cn3-c2ccc(F)cc2)CC1,inactive
11,Cc1c(C)n(CCN(C)C)c2ccc(C(=O)OCCN(C)C)cc12,inactive
12,CCOc1ccc(C(NC(=O)c2cc(OC)c(OC)c(OC)c2)c2cc(Cl)c3cccnc3c2O)cc1 (stereo not given),inactive
13,CCCCCC/C=C\CCCCCCCc1cccc(O)c1C(=O)O,inactive
14,COC(=O)c1cc(S(C)(=O)=O)ccc1OC,inactive
15,Cc1nc(C)c(-c2ccc(C3CCC(CC(=O)O)CC3)cc2)nc1C(N)=O (stereo not given),inactive
16,CCOC(=O)c1csc(-n2nc(-c3ccc(F)c(F)c3)c(Cc3ccc(S(N)(=O)=O)cc3)c2N)n1,inactive
17,Cc1cc(C)cc(NC(=O)CSc2c(C(C)C)cnc3c2c(=O)n(C)c(=O)n3C)c1,inactive
18,CC(C)(C)CCN1C[C@@H]2C(CNC(=O)c3cc(Cl)cc(Cl)c3)[C@@H]2C1 (stereo not given in full),inactive
19,CCC(COC)n1nnc2c(Nc3ccc(OC)cc3C)nc(C)cc21 (stereo not given),inactive
20,CN1CC2CN(c3ccc4oc5ccccc5c(=O)c4c3)CC2C1 (stereo not given),inactive

row,SMILES,Potency
1,FCOC(C(F)(F)F)C(F)(F)F,inactive
2,CN1c2c(nc(N)[nH]c2=O)NCC1CNc1ccc(C(=O)NC(CCC(=O)O)C(=O)O)cc1 (stereo not given),inactive
3,O=C(NC1CCC1)c1ccc(C#Cc2cccc(F)c2)nc1,inactive
4,CC(C)(C)NCCCNC(=O)c1cccc(Br)c1,inactive
5,CCOc1ccc(S(=O)(=O)O)c2cccnc12,inactive
6,COc1ccc(NC(=O)CSc2nc(-c3cccs3)cc(C(F)(F)F)n2)cc1OC,inactive
7,COC(=O)c1ccc(C2C=C(c3ccc(Cl)cc3)Nc3nc4ccccc4n32)cc1 (stereo not given),inactive
8,CNc1ccc([N+](=O)[O-])cc1-n1cnc(-c2ccc(C(F)(F)F)cc2)c1,inactive
9,O=C(O)CN(CC(=O)O)Cc1cc2c(-c3ccccc3C(=O)O)c3cc(CN(CC(=O)O)CC(=O)O)c(=O)cc-3oc2cc1O,inactive
10,COC(C(=O)N1Cc2[nH]nc(NC(=O)c3ccc(N4CCN(C)CC4)cc3)c2C1)c1ccccc1 (stereo not given),inactive
11,CCCCC(O)c1ccccc1 (stereo not given),inactive
12,NC(=O)C(CCC(F)(F)F)N(Cc1ccc(-c2ncon2)cc1F)S(=O)(=O)c1ccc(Cl)cc1 (stereo not given),inactive
13,CCCCCCCCCC(=O)O,inactive
14,COc1ccc(-c2n[nH]c3c2cnc2cc(OC)c(OC)cc23)cc1,inactive
15,C=CCNCCCCCC[N+](C)(C)C,inactive
16,CCCCCCOC(=O)c1cccnc1,inactive
17,O=C(O)c1n[nH]c2c1C[C@H]1C[C@@H]21,inactive
18,Cc1ccc(S(=O)(=O)Nc2nc3n(n2)C(c2ccc(Cl)cc2)C=C(c2ccccc2)N3)cc1 (stereo not given),inactive
19,Cc1ccc(C)c(NC(=O)Cn2cc(C(=O)c3ccco3)c3ccccc32)c1,inactive
20,CC1(C)O[C@@H]2C[C@H]3[C@@H]4C[C@H](F)C5=CC(=O)CC[C@]5(C)[C@H]4[C@@H](O)C[C@]3(C)[C@]2(C(=O)CO)O1,inactive
